Assay results reported in PubChem BioAssay (NCI).
About 83,000 compounds went through this panel and 20% of them were active in at least one assay; those are over-represented in the sample as a whole.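 The endpoint reported here, percent growth, reads 100 for growth as untreated, 0 for no net growth and -100 for all cells dead.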 The source made the active and inactive calls. How the source made its calls: active means growth percent below 10; inactive means the rest.

Assays:
Assay in all cases: NCI-60 one-dose screen, 48 h (100 = growth as untreated, 0 = no growth, -100 = all killed)
Conditions in all cases: 10 µM unless noted
T-47D breast = tested on: T-47D breast
BT-549 breast = tested on: BT-549 breast
MDA-MB-435 melanoma = tested on: MDA-MB-435 melanoma
SW-620 colon = tested on: SW-620 colon
MCF7 breast = tested on: MCF7 breast
HCT-116 colon = tested on: HCT-116 colon
HCC-2998 colon = tested on: HCC-2998 colon
KM12 colon = tested on: KM12 colon

Measured: growth

CCOC(=O)C1=C(C)/C(=C\c2[nH]c(C)c(C(=O)OCC)c2C)N=C1C
inactive: T-47D breast 66.8% | BT-549 breast 98.1% | MDA-MB-435 melanoma 80.6% | MCF7 breast 88.2% | HCT-116 colon 74.5% | HCC-2998 colon 109% | KM12 colon 81.9%
active: SW-620 colon 2.24%

N=C(N)c1ccc(-c2ccc(-c3cc(Cl)cc(Cl)c3)s2)nc1
active: SW-620 colon -59.2% | MCF7 breast -47% | HCT-116 colon -73.6% | KM12 colon -75.3%
inactive: T-47D breast 84.2% | BT-549 breast 97.5% | MDA-MB-435 melanoma 44.6% | HCC-2998 colon 28.1%

COc1cccc(/C=C/C(=O)c2cc3c(N)c(C(=O)Nc4cccc5ccccc45)sc3nc2C)c1
active: MDA-MB-435 melanoma -50.7% | SW-620 colon -1.14% | HCC-2998 colon -23.8%
inactive: T-47D breast 32.3% | BT-549 breast 19.3% | MCF7 breast 13.4% | HCT-116 colon 12.2% | KM12 colon 11%

COc1ccc(/C=C2\COc3ccc(O)cc3C2=O)cc1
inactive: T-47D breast 87.9% | BT-549 breast 87.8% | MDA-MB-435 melanoma 78.7% | SW-620 colon 84.6% | MCF7 breast 15.4% | HCT-116 colon 77.7% | HCC-2998 colon 103% | KM12 colon 58%

CC1=C2[C@@H](CC1)[C@]1(C)O[C@@](c3ccccc3)(C[C@H]1OC(=O)CO)[C@H]2OC(=O)/C=C/c1ccccc1
active: BT-549 breast 0.952% | MDA-MB-435 melanoma -80.7%
inactive: T-47D breast 65.2% | SW-620 colon 104% | MCF7 breast 78.6% | HCT-116 colon 86.2% | HCC-2998 colon 93.2% | KM12 colon 88.4%

c1ccc(CCNc2c3ccccc3nc3ccccc23)cc1
inactive: T-47D breast 48.9% | BT-549 breast 73.6% | MDA-MB-435 melanoma 55.3% | SW-620 colon 28.3% | MCF7 breast 12.2% | HCT-116 colon 16.5% | HCC-2998 colon 41.4% | KM12 colon 57.4%

COc1cccc(-c2cc(-c3cccc(Cl)c3)c(C#N)c(=O)[nH]2)c1
active: MDA-MB-435 melanoma 4.96%
inactive: T-47D breast 80.1% | BT-549 breast 53.5% | SW-620 colon 49.3% | MCF7 breast 55.5% | HCT-116 colon 73.9% | HCC-2998 colon 98.7% | KM12 colon 57.5%

CN1CCN(C(=S)SCCCCOc2cc(=O)oc3ccccc23)CC1
inactive: T-47D breast 55.6% | BT-549 breast 81.3% | MDA-MB-435 melanoma 96.7% | SW-620 colon 100% | MCF7 breast 78.6% | HCT-116 colon 86.8% | HCC-2998 colon 98.1% | KM12 colon 85.4%

Cc1ccc(-c2csc(NC(=O)c3ccccc3CN3C(=O)c4ccccc4C3=O)n2)cc1
inactive: T-47D breast 97.1% | BT-549 breast 91.4% | MDA-MB-435 melanoma 95.3% | SW-620 colon 100% | MCF7 breast 94.3% | HCT-116 colon 95.4% | HCC-2998 colon 98% | KM12 colon 100%

CN(Cc1cc(Br)cc(Br)c1O)Cc1cc(Br)cc(Br)c1O
active: HCT-116 colon 7.44%
inactive: T-47D breast 42.6% | BT-549 breast 57.8% | MDA-MB-435 melanoma 52.6% | SW-620 colon 24.5% | MCF7 breast 17.7% | HCC-2998 colon 38.7% | KM12 colon 42.5%

CC(C)(C)n1cc(-c2ccnc(NCCCNS(=O)(=O)c3ccc(C(F)(F)F)cc3)c2)c(-c2cccc(F)c2)n1
inactive: T-47D breast 64.5% | BT-549 breast 84% | MDA-MB-435 melanoma 93.7% | SW-620 colon 90% | MCF7 breast 66.2% | HCT-116 colon 54.4% | HCC-2998 colon 106% | KM12 colon 65.7%

CN(CCCNC(=O)Cc1ccc2ccc3cccc4ccc1c2c34)CCCNc1cc(-c2ccc3ccccc3c2)nc2ccccc12
active: T-47D breast -67% | BT-549 breast -4.41% | MDA-MB-435 melanoma -63.4% | SW-620 colon -69.4% | MCF7 breast -86.2% | HCT-116 colon -85.4% | HCC-2998 colon -89.1% | KM12 colon -80%

C[n+]1ccc(CCc2c[nH]c3ccccc23)cc1
inactive: T-47D breast 72.6% | BT-549 breast 98.2% | MDA-MB-435 melanoma 104% | SW-620 colon 100% | MCF7 breast 93.2% | HCT-116 colon 97.2% | HCC-2998 colon 92.6% | KM12 colon 70.8%

O=C(Nc1ncc(Cc2cc(C(F)(F)F)ccc2Cl)s1)c1cccs1
inactive: T-47D breast 31.9% | BT-549 breast 46.9% | SW-620 colon 47% | MCF7 breast 30% | HCT-116 colon 39.9% | HCC-2998 colon 64.5% | KM12 colon 29.5%
active: MDA-MB-435 melanoma 1.23%

Nn1c(=O)c(=O)[nH]c2c(cnn2-c2ccccc2)c1=O
inactive: T-47D breast 108% | BT-549 breast 114% | MDA-MB-435 melanoma 107% | SW-620 colon 110% | MCF7 breast 99.4% | HCT-116 colon 108% | HCC-2998 colon 105% | KM12 colon 107%

COC(=O)c1c2c(c(C)[n+]([O-])c1C)C(=O)C(NCc1ccc(OC)cc1)=CC2=O
inactive: BT-549 breast 56% | HCC-2998 colon 15.1% | KM12 colon 14.3%
active: T-47D breast 3.48% | MDA-MB-435 melanoma -67.6% | SW-620 colon 6.71% | MCF7 breast -7.88% | HCT-116 colon 3.89%

CN(C)c1ccc(/C=C(\C#N)c2cc3ccccc3[nH]2)cc1
inactive: T-47D breast 36.1% | BT-549 breast 42.4% | SW-620 colon 13.2% | MCF7 breast 19.9% | HCT-116 colon 11.5% | HCC-2998 colon 45.5% | KM12 colon 24.9%
active: MDA-MB-435 melanoma -25.4%

N#Cc1cccc(C2C3=C(COC3=O)N(CCO)c3cc4c(cc32)OCO4)c1 (stereo not drawn)
inactive: T-47D breast 20.8% | BT-549 breast 38.7% | SW-620 colon 16.3% | MCF7 breast 22.4% | HCT-116 colon 17% | HCC-2998 colon 83.5% | KM12 colon 27.9%
active: MDA-MB-435 melanoma 0.432%

Clc1ccc(-c2cc(-c3ccccc3)nc(NCCNc3ccnc4cc(Cl)ccc34)n2)cc1
active: MDA-MB-435 melanoma -56.9% | SW-620 colon -63% | MCF7 breast -76.8% | HCT-116 colon -79.4% | HCC-2998 colon -88.9% | KM12 colon -5.53%
inactive: T-47D breast 11.8% | BT-549 breast 88.3%

CCNC(=O)Oc1ccc(/C(=C(/CC)Cc2ccccc2)c2ccc(OCCN3CCCC3)cc2)cc1
inactive: T-47D breast 68.3% | BT-549 breast 100% | MDA-MB-435 melanoma 102% | SW-620 colon 99.6% | MCF7 breast 35.9% | HCT-116 colon 72.1% | HCC-2998 colon 91.3% | KM12 colon 98%

C#CCn1cnc2cnc(Nc3cccc(NC(=O)C=C)c3)nc21
inactive: T-47D breast 66% [6.25 µM] | BT-549 breast 60.9% [6.25 µM] | MDA-MB-435 melanoma 60.6% [6.25 µM] | SW-620 colon 91.2% [6.25 µM] | MCF7 breast 77.4% [6.25 µM] | HCT-116 colon 86.4% [6.25 µM] | HCC-2998 colon 97.9% [6.25 µM] | KM12 colon 91.9% [6.25 µM]

NNCCc1ccc(NC(=O)CCCc2ccc(C(=O)Nc3ccccc3N)cc2)cc1
inactive: T-47D breast 28.7% | BT-549 breast 71% | MDA-MB-435 melanoma 71.1% | SW-620 colon 57.5% | MCF7 breast 57.8% | HCT-116 colon 41.6% | HCC-2998 colon 92.4% | KM12 colon 81.5%

COc1ccccc1C(=O)Nc1cccc(NC(=O)c2ccoc2C)c1
inactive: T-47D breast 45.1% | BT-549 breast 44% | SW-620 colon 28.2% | MCF7 breast 24.6% | HCT-116 colon 15.3% | HCC-2998 colon 67.2% | KM12 colon 21.1%
active: MDA-MB-435 melanoma -15.8%

COc1ccc2c(c1)c(-c1nc(-c3c[nH]c4ncccc34)cs1)cn2CCO
inactive: T-47D breast 23.4% | BT-549 breast 41.7% | MDA-MB-435 melanoma 66.5% | SW-620 colon 63.1% | MCF7 breast 20.1% | HCT-116 colon 50.9% | HCC-2998 colon 58.9% | KM12 colon 20.7%

O=C(CN1CCN(c2cc3c(cc2F)c(=O)c(C(=O)O)cn3C2CC2)CC1)N/N=C/c1ccco1
inactive: T-47D breast 86.8% | BT-549 breast 95.2% | MDA-MB-435 melanoma 102% | SW-620 colon 99.6% | MCF7 breast 87.1% | HCT-116 colon 97.1% | HCC-2998 colon 107% | KM12 colon 102%

O=C(NCc1cccc(CNC(=O)Nc2nc3ccccc3[nH]2)c1)Nc1nc2ccccc2[nH]1
active: MDA-MB-435 melanoma -74.9% | SW-620 colon -41.6% | MCF7 breast -43.7% | HCT-116 colon -82.4% | KM12 colon -41.9%
inactive: T-47D breast 15.9% | BT-549 breast 29.3% | HCC-2998 colon 17.9%

Cc1ccc(/C=C/C(=O)c2cccc(OCCCOc3cccc(C(=O)/C=C/c4ccc(C)cc4)c3)c2)cc1
inactive: T-47D breast 58.4% | BT-549 breast 79.7% | MDA-MB-435 melanoma 89.3% | SW-620 colon 68.1% | HCT-116 colon 18.3% | HCC-2998 colon 66.3% | KM12 colon 78.8%
active: MCF7 breast 2.54%

COC(=O)c1cc(Br)ccc1O
inactive: T-47D breast 119% | BT-549 breast 103% | MDA-MB-435 melanoma 116% | SW-620 colon 114% | MCF7 breast 99.2% | HCT-116 colon 108% | HCC-2998 colon 110% | KM12 colon 126%

N#C/C(=C\C=C\c1ccc(-c2cc(Cl)ccc2Cl)o1)c1nc2ccccc2s1
inactive: T-47D breast 84.8% | BT-549 breast 104% | MDA-MB-435 melanoma 102% | SW-620 colon 98.1% | MCF7 breast 83.3% | HCT-116 colon 96.6% | HCC-2998 colon 102% | KM12 colon 106%

C=CCC(CCCC)(C(=O)OCC)C(=O)OCC
inactive: T-47D breast 107% | BT-549 breast 96.7% | MDA-MB-435 melanoma 110% | SW-620 colon 114% | MCF7 breast 93% | HCT-116 colon 104% | HCC-2998 colon 102% | KM12 colon 108%

COc1cc(C(=O)n2nc(N3CCOCC3)c3cc(-n4cccc4)ccc32)cc(OC)c1OC
inactive: T-47D breast 60.5% | BT-549 breast 56.2% | MDA-MB-435 melanoma 75.2% | SW-620 colon 67.5% | MCF7 breast 52.1% | HCT-116 colon 48.6% | HCC-2998 colon 99.7% | KM12 colon 81.8%
